Holding throughout (assay): NCI-60 one-dose screen, 48 h (100 = growth as untreated, 0 = no growth, -100 = all killed)
What all share (conditions): 10 µM

Test [1] deals with SR leukemia.
The test system of test [2] is RPMI-8226 leukemia.
Test [3] relates to OVCAR-8 ovarian.
Test [4] concerns OVCAR-5 ovarian.
In test [5] the test system is OVCAR-4 ovarian.
Test [6] deals with SK-OV-3 ovarian.
Test [7] has as its system IGROV1 ovarian.
Test [8] has as its system OVCAR-3 ovarian.
Test [9] concerns HS 578T breast.
In test [10] the test system is NCI/ADR-RES ovarian.

Structures are written as SMILES. Compounds without any hit were thinned out: in the full panel of roughly 83,000, 20% have a hit.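 Values shown are percent growth following 48 h exposure of cells in 96-well plates to a single concentration of compound; below 10 was considered active.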 Values without a mark were called inactive. Calls of active or inactive are those of the source.

14 compounds from PubChem BioAssay (NCI) can be followed below.

Take `CCOc1nc(-c2ccccc2)cc2c(O)c(C(=O)NCCCO)[nH]c(=O)c12`: the growth in test [1] was 141%; in test [2], 51.2%; in [3] it was 108%; in test [4] it was 92.4%; in test [5], 103%; in test [6], 84.6%. In addition, the growth in [7] was 57.6%; in test [8] it was 93.1%; in test [9], 100%; in test [10] it was 113%.

As to `CC(C)=C1CCC(C)C/C1=N\N=C(N)N` (stereo not given), the growth in test [1] is 105%; in test [2] it was 96.7%; in test [3], 104%; in test [4] it was 110%; in test [5], 107%; in test [6] it was 106%. The growth in test [7] was 98.6%; in test [8], 113%; in test [9], 105%; in test [10] it was 101%.

Turning to `Oc1ccc(/C=N\Nc2ccccn2)c(O)c1`, the growth in test [1] was 11.7%; in [2] it was 26.2%; in test [3], 26.6%; in [4], 61.4%; in test [5], 32.7%; in test [6], 32.4%. The growth was 22.7% in test [7], -2.36% (active) in test [8], 65.8% in [9] and 0.0991% (active) in test [10].

`Cc1ccc(-c2cc(C(=O)Nc3ccc(S(=O)(=O)N4CCCCC4)cc3)[nH]n2)c(O)c1`: the growth in [1] was 14.9%; in test [2], 43.3%; in test [3], 58.7%; in [4], 73.8%; in test [5] it was 38.5%; in test [6], 94.1%. The growth in [7] was 68.8%; in [8] it was 55.3%; in test [9] it was 79.4%; in [10] it was 59.9%.

Take `COc1ccc(-c2nsc3c2NC(=O)CC3c2cccc(Cl)c2)cc1` (stereo not given): the growth in test [1] was 7.99% (active); in test [2], 12.4%; in [3] it was 33.7%; in [4] it was 32.8%; in test [5] it was 53.2%; in [6], 3.46% (active). Besides, the growth in test [7] was 39.2%; in [8], 11.4%; in [9] it was 37.6%; in test [10], 15.7%.

On to `N#C/C(=C/c1cc([N+](=O)[O-])ccc1Cl)C(N)=O`, for which the growth was 8.43% (active) in [1]; 68.7% in [2]; 82.5% in [3]; 107% in test [4]; 94.2% in [5]; 95.5% in test [6]. Moreover, the growth in [7] is 69.9%; in test [8] it was 104%; in [9] it was 113%; in [10] it was 98.2%.

Regarding `CC(=O)Oc1c(C)c(C)c2c(c1C)CCC(C)(CC(=O)OCCCCCCCCCCC[P+](c1ccccc1)(c1ccccc1)c1ccccc1)O2` (stereo not given), the growth is -34.7% (active) in test [1]; -49.8% (active) in [2]; -44.1% (active) in [3]; -37.4% (active) in [4]; -83.2% (active) in [5]; -18.4% (active) in test [6]. The growth was -46.2% (active) in [7], -90.5% (active) in [8], -35.2% (active) in test [9] and -42.5% (active) in test [10].

Turning to `COc1ccc(-c2nnc(COc3ccc(NC(=O)Nc4ccccc4)cc3F)o2)cc1`, the growth in test [1] is 36.1%; in [2], 51.3%; in test [3], 96.1%; in test [4], 114%; in test [5], 75.7%; in [6], 99.1%. The growth is 99.2% in test [7], 2.7% (active) in test [8], 82% in test [9] and 97.4% in [10].

Turning to `COc1cc(-c2nc3ccccc3[nH]2)ccc1OCc1nnc(-c2ccc(Br)cc2)o1`, the growth was -25.7% (active) in [1]; 51.5% in [2]; 75.7% in test [3]; 109% in test [4]; 85.1% in test [5]; 108% in test [6]. Further, the growth is 87.4% in test [7], 110% in test [8], 78.4% in test [9] and 92.5% in test [10].

As to `Cc1nc(N)sc1Sc1nc2ccc(Cl)cc2c(=O)n1-c1ccc(Oc2ccccc2)cc1`, the growth in test [1] was -44.8% (active); in test [2], 68.1%; in test [3], 75.2%; in test [4] it was 87.9%; in [5] it was 40.9%; in test [6], 104%. Besides, the growth in test [7] was 101%; in [8], 91.3%; in test [9] it was 81.9%; in [10] it was 69.9%.

Turning to `COc1ccc(-c2[nH]ncc2-c2cc(OC)c(OC)c(OC)c2)cc1`, the growth in [1] is 0.125% (active); in test [2], 0.214% (active); in test [3], 9.19% (active); in [4], 20.7%; in [5] it was 26.8%; in test [6] it was -0.205% (active). Besides, the growth in [7] was 28.8%; in test [8], -17.5% (active); in [9] it was 16.1%; in test [10], 14.5%.

Consider `C#CCNCCN1C(=O)c2ccc3c4c(ccc(c24)C1=O)C(=O)N(CCNCC#C)C3=O`, for which the growth is 13.9% in [1]; 45.3% in [2]; 32% in test [3]; 68.2% in test [4]; -34.7% (active) in test [5]; 70.3% in test [6]. In addition, the growth was 36.9% in [7], 5.29% (active) in [8], 64% in [9] and 45.1% in [10].

With `O=C(Nc1ccc(CN2CCOCC2)cc1)c1ccc(-c2cc(Cl)ccc2Cl)o1`, the growth was -12.9% (active) in test [1]; -5.45% (active) in test [2]; 36% in test [3]; 72.1% in test [4]; 50.6% in [5]; 81.5% in test [6]. The growth in test [7] was 34%; in test [8], 70.9%; in test [9], 72.2%; in [10] it was 46.9%.

Regarding `O=C(NCCCl)c1cc(Cl)cc(Cl)c1`, the growth in test [1] is 103%; in [2], 102%; in test [3] it was 102%; in test [4] it was 107%; in test [5], 95.1%; in test [6] it was 103%. Moreover, the growth in test [7] is 106%; in test [8], 114%; in test [9] it was 103%; in test [10], 105%.
